# From publication PMC4242493, “Sequence specificity incompletely defines the genome-wide occupancy of Myc”
# The full ranking holds about 33,000 sequences; the median of “normalized occupancy” is about 0.075, and the highest 2% start at about 0.095. The sample holds the highest values, similar sequences and a random draw of the others, so the mix is not that of the screen.
# Biological target: MaxL homodimer (Homo sapiens, UniProt P61244 1-160)
# Experiment: universal protein-binding microarray (PBM); PBS-based mixture, 10 nM His-tagged protein dimer, 2% milk, 200 ng/uL BSA, 50 ng/uL salmon testes DNA, 0.02% TX-100; detection with Alexa 488 anti-His antibody;; high values mean tight binding
# Settings: protein: recombinant; tags: C-terminal His-tag (pET21a); chain copies: 2; dsDNA, one strand shown
# Procedure, shortened: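 A His-tagged protein dimer at 10 nM was incubated on Agilent 4 x 44 K arrays of the 'all 10-mer' universal design, then labelled with 10 ng/μL fluorophore-conjugated anti-His antibody and scanned on a GenePix 4400A. A fluorescence intensity was assigned to each 8-mer. Binding occupancy is each such intensity normalised to that of the highest-ranked one.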
# MaxL homodimer, sequence (P61244 whole entry): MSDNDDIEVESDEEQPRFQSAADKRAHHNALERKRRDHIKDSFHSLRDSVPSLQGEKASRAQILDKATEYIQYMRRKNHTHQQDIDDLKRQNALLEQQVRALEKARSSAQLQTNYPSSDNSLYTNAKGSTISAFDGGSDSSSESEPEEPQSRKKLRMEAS
row,Sequence,binding signal [normalized occupancy]
1,GCACGAAA,0.078
2,AGCATCCC,0.077
3,AGGGAGCA,0.0728
4,CTTCGTGC,0.0757
5,CAGCGTCA,0.0719
6,TCTTCGCA,0.0796
7,GAGATGCC,0.0786
8,AACCTCTA,0.0738
9,CGGCATGC,0.109
10,ATAGAATC,0.0826
11,TCGTGTAA,0.0836
12,AAACGCGG,0.0761
13,GAGTCAGC,0.0763
14,AACATGCT,0.0905
15,ACCAAGCA,0.081
16,ATGAGCGG,0.0799
17,CTGGGGAA,0.0741
18,ACCATGCG,0.136
19,AATACATG,0.0934
20,CATGGGGG,0.0995
21,ATGTGATA,0.0999
22,CTTGATGA,0.0755
23,AGGTGACC,0.0766
24,GTGTTAAA,0.0743
25,GTTCCCTA,0.0721

row,Sequence,binding signal [normalized occupancy]
1,CCACGCAA,0.0865
2,AAGCGTTC,0.0728
3,AATGTGAT,0.101
4,ACCTAACC,0.0792
5,AATGCAGG,0.08
6,ACTGCACT,0.0733
7,AGCATGCG,0.124
8,CATTCAGC,0.0725
9,AGAATGGA,0.0768
10,GGTCGGAC,0.0772
11,ACGTGGTG,0.1
12,ACATGTCA,0.0911
13,CCGCATAA,0.0821
14,CATGGGGC,0.0935
15,ACACCTGC,0.0956
16,AATCATGG,0.0832
17,ACCGTGCC,0.0756
18,ATGCAATG,0.08
19,CCACGCAG,0.0904
20,ACACGTAC,0.0858
21,ACCACAAA,0.0758
22,ATGCGCAG,0.0789
23,GCTTACCA,0.0723
24,CCACATGC,0.163
25,CCGTGTTC,0.0725

row,Sequence,binding signal [normalized occupancy]
1,AGAGCGTA,0.0758
2,CGTAGCAG,0.0734
3,ACATGCCA,0.0967
4,CCTTCCCA,0.0748
5,CAATTAAA,0.0744
6,AACCCGAG,0.0727
7,CGCATGCC,0.116
8,AACGTGCT,0.115
9,CCGTGGAG,0.0796
10,ACATGGTG,0.0914
11,AGAATGTG,0.0881
12,ACCGTGTC,0.072
13,ATATGTTA,0.0924
14,AACACGTT,0.128
15,CACACGAG,0.0978
16,CCACATTA,0.093
17,ACCCCCCA,0.0865
18,CCCTAAAA,0.076
19,GCGCACGC,0.0964
20,ACGTATTA,0.0818
21,ATCATGGA,0.0834
22,CAACGCGA,0.0767
23,CATCCCTC,0.0774
24,CCCTAACC,0.0758
25,GGCATGCC,0.0932

row,Sequence,binding signal [normalized occupancy]
1,AAGCGTTA,0.0738
2,TACGTGCA,0.0875
3,AGATGTAT,0.0832
4,CACTTTGA,0.0776
5,ACCGTGAT,0.0871
6,GTATGATA,0.0877
7,CAACGCGG,0.0764
8,CCCATGGG,0.0962
9,GTCCACAA,0.0768
10,ATGCTGGC,0.0864
11,ACGGCACC,0.0742
12,GATGTAGA,0.0799
13,CGATGTGA,0.0833
14,AACGTGCG,0.108
15,AGTTGCAT,0.0779
16,ACCAGAAC,0.0763
17,ACGATCAA,0.0748
18,ACGTGCGA,0.093
19,CACGCTCG,0.0939
20,CATGCGTC,0.113
21,CACGTTGA,0.115
22,CAATGCTC,0.0774
23,CGCCGAAA,0.0723
24,GACCACGC,0.129
25,GGCATGGA,0.0929

row,Sequence,binding signal [normalized occupancy]
1,CTCGAAAA,0.0738
2,GCATGACA,0.088
3,CTATGCAC,0.0874
4,AAAGAGCA,0.0761
5,CGCATGAG,0.0969
6,CGAATTCC,0.0757
7,ACGCACAG,0.076
8,ACTCATGA,0.0903
9,ATGCCCGG,0.0744
10,TAAGGACA,0.075
11,AGTGTATC,0.0882
12,AAACATAC,0.0888
13,AGTGCACG,0.0853
14,AGAGTCGC,0.0764
15,CATGCTAA,0.091
16,CGCATCCC,0.0821
17,ACTATTCG,0.0759
18,CGTCGAAC,0.0719
19,CCAGGGGA,0.0742
20,CAAGCGTG,0.104
21,ACCCACTA,0.085
22,CACGCGGC,0.151
23,CCGTTTGA,0.0729
24,CATGGCAA,0.0963
25,CCTACAGG,0.0722

row,Sequence,binding signal [normalized occupancy]
1,CGCATGTA,0.105
2,GTTCTAGA,0.0745
3,CGTGTGGC,0.0953
4,AATGCAAC,0.0776
5,CCACGTTA,0.105
6,CCATATAG,0.087
7,ATGTGAGA,0.0969
8,CCCATACG,0.0864
9,GTAGGCTA,0.0748
10,CCGCACGG,0.0742
11,CTCGCGTA,0.0788
12,GAGCACGC,0.094
13,ACTTGACA,0.0819
14,CTTTACCA,0.0764
15,CCCTCCTC,0.0734
16,ACATGGTC,0.104
17,TATATGCA,0.0896
18,CTCCCTCC,0.0789
19,CCGTGCCA,0.0772
20,CAAGCATC,0.0744
21,GGTCAGGA,0.0732
22,GATCATGC,0.101
23,CAGACCCC,0.085
24,CGCGGGAC,0.0733
25,ACAAATGT,0.079

row,Sequence,binding signal [normalized occupancy]
1,CAATAACA,0.0785
2,TACGCATA,0.0842
3,ATAACGTA,0.0784
4,AAACCCAA,0.0746
5,ATTCGAGG,0.0723
6,ACGCGTGG,0.139
7,CGCCATGA,0.0842
8,ACGTGGGA,0.0998
9,CTGCGGCA,0.0732
10,GTGCATGA,0.0961
11,ACGCATAG,0.0818
12,ATTAGCGG,0.0719
13,AGCCCAAA,0.0722
14,CACGAGGA,0.137
15,GCATGCTA,0.112
16,AGTAACTC,0.0742
17,CGAGGTGA,0.0813
18,AGGTGTTA,0.0801
19,GTTTACCA,0.0757
20,CCACATTC,0.0852
21,TTACTAAA,0.0728
22,ACGTGTCA,0.0923
23,GAAAAGAA,0.0746
24,GGGTGGAC,0.0796
